The source of these data is PubChem BioAssay (NCI).

Some test systems named below: SR leukemia; RPMI-8226 leukemia; OVCAR-8 ovarian; OVCAR-5 ovarian; OVCAR-4 ovarian; SK-OV-3 ovarian; IGROV1 ovarian; HS 578T breast; NCI/ADR-RES ovarian; T-47D breast; BT-549 breast; MDA-MB-435 melanoma; SW-620 colon; MCF7 breast; HCT-116 colon; HCC-2998 colon; KM12 colon; OVCAR-3 ovarian.
Holding throughout (test): NCI-60 one-dose screen, 48 h (100 = growth as untreated, 0 = no growth, -100 = all killed)
Holding throughout (conditions): 10 µM unless noted

Compounds without any hit were thinned out: in the full panel of roughly 83,000, 20% have a hit.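 For each line, cells grew in 96-well plates with the test compound present at a single concentration for 48 hours.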 Values without a mark were called inactive. Activity calls are given as the source filed them. The calls were made as follows: active = growth percent below 10; inactive = the rest.

With `CCN(CC)c1ccc(/C=N/NC(=O)c2ccc(NS(C)(=O)=O)cc2)cc1`, the growth in the assay with SR leukemia is 13.5%; in the assay with RPMI-8226 leukemia, 42%; with OVCAR-8 ovarian it was 9.7% (active); in the assay on OVCAR-5 ovarian, 49.4%; with OVCAR-4 ovarian, 35.6%; in the assay with SK-OV-3 ovarian it was 35.4%. The growth was 21.2% with IGROV1 ovarian; 65.6% with HS 578T breast; 58.3% in the assay with NCI/ADR-RES ovarian; 27.4% with T-47D breast; 28.4% with BT-549 breast; 37.3% with MDA-MB-435 melanoma. The growth with SW-620 colon was 40.5%; in the assay with MCF7 breast, 9.25% (active); in the assay with HCT-116 colon, 21.3%; in the assay with HCC-2998 colon, 45.7%; in the assay on KM12 colon, 18.1%.

Take `CCc1cc(OC(=O)N2CCC(N3CCCCC3)CC2)ccc1Nc1cc(-c2ccc(-n3cccn3)cc2)[nH]n1`: the growth with SR leukemia is -9.25% (active); with RPMI-8226 leukemia it was 20.9%; in the assay on OVCAR-8 ovarian it was 86.2%; in the assay on OVCAR-5 ovarian, 87.4%; in the assay on OVCAR-4 ovarian, 85.3%; with SK-OV-3 ovarian, 85.9%. Moreover, the growth was 56.9% in the assay on IGROV1 ovarian; 66.8% with HS 578T breast; 82.5% in the assay on NCI/ADR-RES ovarian; 97.2% with T-47D breast; 87.6% in the assay with BT-549 breast; 37.3% in the assay with MDA-MB-435 melanoma. The growth with SW-620 colon is -38.3% (active); in the assay on MCF7 breast, 6.81% (active); in the assay on HCT-116 colon it was -64.1% (active); in the assay with HCC-2998 colon, 83.8%; in the assay on KM12 colon, 70.1%.

For `Cn1cc(-c2nnc(N)nc2-c2c[nH]c3ccc(Br)cc23)c2cc(Br)ccc21`, the growth is 78.4% in the assay with SR leukemia; 109% in the assay with RPMI-8226 leukemia; 104% in the assay on OVCAR-8 ovarian; 120% in the assay on OVCAR-5 ovarian; 98.6% with OVCAR-4 ovarian; 111% in the assay with SK-OV-3 ovarian. Further, the growth with IGROV1 ovarian is 107%; with OVCAR-3 ovarian it was 108%; in the assay with HS 578T breast, 91.4%; in the assay with BT-549 breast it was 91.1%; in the assay with MDA-MB-435 melanoma it was 93.7%; in the assay with SW-620 colon, 112%. Further, the growth in the assay on MCF7 breast is 90.7%; with HCT-116 colon, 98.8%; in the assay on HCC-2998 colon it was 114%; in the assay on KM12 colon, 99.4%.

As for `O=C(CSc1nc2ccccc2c(=O)n1-c1ccccc1)N/N=C/c1ccc(Oc2ccc(Cl)cc2)cc1`, the growth with SR leukemia is 70.3%; with RPMI-8226 leukemia, 73.3%; in the assay on OVCAR-8 ovarian, 59.2%; with OVCAR-5 ovarian, 81.5%; in the assay on OVCAR-4 ovarian, 73.7%; in the assay on SK-OV-3 ovarian it was 83.2%. Moreover, the growth in the assay with IGROV1 ovarian is 49.1%; with OVCAR-3 ovarian, 111%; in the assay on HS 578T breast, 58.9%; in the assay with T-47D breast, 82.5%; with BT-549 breast, 69.9%; in the assay on MDA-MB-435 melanoma, 84.6%. In addition, the growth is 43.1% in the assay with SW-620 colon; 64.5% with MCF7 breast; 5.62% (active) in the assay with HCT-116 colon; 95.4% with HCC-2998 colon; 83.7% in the assay with KM12 colon.

Take `C=C(C)[C@@H]1CC[C@]2(C(=O)O)CC[C@]3(C)[C@H](CC[C@@H]4[C@@]5(C)C/C(=C/c6ccccn6)C(=O)C(C)(C)[C@@H]5CC[C@]43C)[C@@H]12`: the growth was 29.1% in the assay with SR leukemia; 13% in the assay on RPMI-8226 leukemia; 32% in the assay with OVCAR-8 ovarian; 82.4% with OVCAR-5 ovarian; 36.2% with OVCAR-4 ovarian; 70.4% with SK-OV-3 ovarian. Moreover, the growth in the assay on IGROV1 ovarian was 51.6%; in the assay on OVCAR-3 ovarian, 40.8%; in the assay with HS 578T breast, 63.6%; in the assay on T-47D breast, 19%; in the assay with BT-549 breast, 45.8%; in the assay on MDA-MB-435 melanoma, 36.6%. Moreover, the growth in the assay with SW-620 colon is 27.9%; in the assay on MCF7 breast, 18.7%; in the assay on HCT-116 colon, 13.5%; in the assay with HCC-2998 colon it was 31.3%; with KM12 colon, 30.6%.

For the compound `CC(C)(C)c1cc(NC(=O)Nc2ccc(-c3cn4c5c(sc4n3)CCc3cn(CCCN4CCCCC4)cc3-5)cc2)no1`, the growth in the assay on SR leukemia was -14% (active); in the assay on RPMI-8226 leukemia it was -19.5% (active); with OVCAR-8 ovarian, -52% (active); with OVCAR-5 ovarian it was -32.4% (active); in the assay with OVCAR-4 ovarian, -78.4% (active); with SK-OV-3 ovarian, 97%. The growth in the assay with IGROV1 ovarian was -78.5% (active); with HS 578T breast, 38.4%; in the assay on NCI/ADR-RES ovarian, -43% (active); with T-47D breast, -32.8% (active); with BT-549 breast it was 109%; in the assay on MDA-MB-435 melanoma it was -98.5% (active). Moreover, the growth in the assay on SW-620 colon is -68.2% (active); with MCF7 breast it was -79% (active); in the assay with HCT-116 colon, -96.2% (active); with HCC-2998 colon, -82.7% (active); in the assay on KM12 colon, -78% (active).

Turning to `Cc1ccc(-c2cc3nc(C(Cl)Cl)nc(-c4ccc(S(=O)(=O)N(C)C)cc4)n3n2)cc1`, the growth in the assay with SR leukemia was 68.7%; in the assay with RPMI-8226 leukemia it was 86.9%; with OVCAR-8 ovarian it was 65.5%; with OVCAR-5 ovarian, 106%; in the assay with OVCAR-4 ovarian, 94.3%; in the assay on SK-OV-3 ovarian, 101%. For the same compound, the growth in the assay on IGROV1 ovarian was 95%; in the assay on OVCAR-3 ovarian, 108%; with HS 578T breast it was 105%; with T-47D breast it was 93.8%; in the assay with MDA-MB-435 melanoma, 88.6%; in the assay with SW-620 colon, 83.1%. The growth was 74.2% in the assay with MCF7 breast, 62.9% with HCT-116 colon, 91.7% in the assay on HCC-2998 colon and 86.5% in the assay with KM12 colon.

In the case of `CC(=O)N(O)CCCCCNC(=O)CCC(=O)N(O)CCCCCNC(=O)CCC(=O)N(O)CCCCCN(CCCCCCCCCC[P+](c1ccccc1)(c1ccccc1)c1ccccc1)CCCCCCCCCC[P+](c1ccccc1)(c1ccccc1)c1ccccc1`, the growth with SR leukemia is 1.64% (active); in the assay on RPMI-8226 leukemia, -13.9% (active); in the assay on OVCAR-8 ovarian, 10.5%; in the assay on OVCAR-5 ovarian, 16.2%; in the assay on OVCAR-4 ovarian, 5.75% (active); in the assay on SK-OV-3 ovarian, -10% (active). The growth in the assay on IGROV1 ovarian was -63.9% (active); in the assay on HS 578T breast, 16.3%; with NCI/ADR-RES ovarian, 73.5%; in the assay on T-47D breast it was -4.99% (active); in the assay on BT-549 breast, -30.7% (active); with MDA-MB-435 melanoma, 4.44% (active). In addition, the growth in the assay with SW-620 colon is 12.2%; with MCF7 breast, 5.05% (active); with HCT-116 colon, 3.76% (active); with HCC-2998 colon, 4.2% (active); with KM12 colon, 4.3% (active).

As for `CC(=O)c1cc(C(=O)N2c3ccccc3Sc3ccccc32)n2c1ccc1ccccc12`, the growth is 11% in the assay on SR leukemia; 48.3% in the assay with RPMI-8226 leukemia; 71.5% in the assay with OVCAR-8 ovarian; 86.6% with OVCAR-5 ovarian; 78.1% in the assay with OVCAR-4 ovarian; 59.8% with SK-OV-3 ovarian. Besides, the growth with IGROV1 ovarian was 52.7%; in the assay on HS 578T breast, 55.1%; with NCI/ADR-RES ovarian it was 35.9%; in the assay on T-47D breast, 75.5%; in the assay on BT-549 breast, 52.6%; in the assay on MDA-MB-435 melanoma it was 3.08% (active). Also, the growth was 41.6% in the assay on SW-620 colon; 30.5% in the assay with MCF7 breast; 25.6% in the assay on HCT-116 colon; 87.8% in the assay with HCC-2998 colon; 44.6% in the assay on KM12 colon.
